Screening results: PubChem, several laboratories
In the library only some 32% were active in any assay of this set; here they are far more common.
CYP2C19 act – human CYP2C19 activators, primary screen, biochemical, luminescence; Cytochrome P450 2C19 (Homo sapiens), P33261; recombinant CYP2C19, luciferin-H EGE luminescence; stronger effect = higher value; 0 = fully inhibited enzyme, 1 = untreated enzyme; activation factor at 5 µM; 96,000 tested, under 10 active;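 active = activation factor of at least 2 at 5 µM in the primary screen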;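 also: 0 = wells with 2.5 mM tranylcypromine and 1 = vehicle-only wells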
Target sequence (P33261 whole entry, looked up): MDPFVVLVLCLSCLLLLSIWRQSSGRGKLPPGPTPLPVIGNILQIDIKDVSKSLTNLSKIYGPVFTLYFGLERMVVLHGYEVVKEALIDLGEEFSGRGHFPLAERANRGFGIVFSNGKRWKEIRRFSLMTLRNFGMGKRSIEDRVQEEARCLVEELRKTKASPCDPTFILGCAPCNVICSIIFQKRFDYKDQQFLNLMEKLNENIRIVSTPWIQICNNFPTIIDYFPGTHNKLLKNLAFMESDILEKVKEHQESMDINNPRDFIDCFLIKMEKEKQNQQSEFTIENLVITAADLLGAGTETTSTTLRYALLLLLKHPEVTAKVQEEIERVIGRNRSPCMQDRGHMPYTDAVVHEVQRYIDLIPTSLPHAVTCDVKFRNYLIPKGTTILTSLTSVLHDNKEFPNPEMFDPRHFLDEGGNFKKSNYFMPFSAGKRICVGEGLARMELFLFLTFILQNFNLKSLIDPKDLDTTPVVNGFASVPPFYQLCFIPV
CYP2C19 inh – blockers of cytochrome P450 2C19 activity – biochemical, luminescence, ADME assay, primary screen; P33261; CYP2C19 Supersomes, luciferin-H EGE luminescence, 30 min; inhibition, % at 5 µM; 96,000 tested, 21% active;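 active = CYP2C19 inhibition above a set limit at 5 µM in the primary screen, cut at about 50% in these data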;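 also: plate controls were negative control wells for no effect and 2.5 mM tranylcypromine positive control for full effect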
CYP2C9 activ – human CYP2C9 activators, primary screen, biochemical, luminescence. Cytochrome P450 2C9 (Homo sapiens), P11712. recombinant CYP2C9, luciferin-H conversion; stronger effect = higher value; factor 1 = untreated enzyme, 0 = blocked. activation factor at 5 µM. 96,000 tested, 1.4% active;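 active = activation factor of 2 or more for CYP2C9 at a 5 µM dose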;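 also: 0 = sulfaphenazole-blocked wells and 1 = vehicle-only wells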
PostGolgi ctrl – growth inhibition of yeast control strain, primary screen, counter-screen for post-Golgi transport modulator project. efflux-deficient yeast background strain, growth absorbance A615, 16 h. inhibition, % at 10 µM. 98,000 tested, 5% active
PostGolgi yeast – phenotypic screen on post-Golgi transport, primary screen; post-Golgi transport phenotypic cell assay; inhibition, % at 10 µM; 98,000 tested, 0.9% active; AID 739, 2007;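 also: yeast cells grown in 1536-well plates; yeast grown about 18 h at 30C before absorbance read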
CYP2C9 inh – blockers of cytochrome P450 2C9 activity – biochemical, luminescence, ADME assay, primary screen. inhibition, % at 5 µM. P11712. CYP2C9 Supersomes, luciferin-H conversion. 96,000 tested, 20% active;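 active = blocking of liver enzyme CYP2C9 beyond about 50% at 5 µM, limit read from the data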
An asterisk follows results filed as active; · = no result shown. Rule as the data show it, unless noted: active = inhibition above about 30%; inactive = the rest.

SMILES	CYP2C19 act	CYP2C19 inh	CYP2C9 activ	PostGolgi ctrl	PostGolgi yeast	CYP2C9 inh
COC(=O)C1=C(C)NC2=C(C1c1ccc(O)cc1)S(=O)(=O)c1ccccc12 (centres undefined)	0.4	62*	0.1	8	-7	87*
O=C(COC(=O)c1cncc(Br)c1)NCC1CCCO1 (centres undefined)	0.8	18	1	4	4	0
Cc1sc(-c2ccncc2)nc1OC(=O)c1ccccc1	0	99*	0	7	2	96*
Cc1nc2nc(Cc3ccccc3)[nH]n2c(=O)c1Cl	1.1	-14	0.3	0	4	69*
CCc1ccccc1NS(=O)(=O)c1cc(C)ccc1OC	0.2	84*	0.5	29	-1	54*
CCOc1ccccc1C1C(C#N)=C(N)Oc2n[nH]c(CC)c21 (centres undefined)	0.6	41	0.7	12	-3	33
CC(C)(C)SCCNC(=O)CN1C(=O)c2ccccc2S1(=O)=O	1	4	0.9	5	-5	14
CC(=O)NCCc1ccc(S(=O)(=O)NCc2ccc3c(c2)OCO3)cc1	0.4	61*	0.5	2	2	47
CCOC(=O)N1CCN(C(=O)c2ccc(C)c(S(=O)(=O)Nc3cccc(C)c3C)c2)CC1	0.5	54*	0	0	3	98*
CCOC(=O)Cn1c(=O)oc2cc(S(=O)(=O)N3CCN(c4ccccn4)CC3)ccc21	0.7	25	0.8	-7	0	25
CCOc1cc(NC(=S)NCc2ccco2)c(OCC)cc1NC(C)=O	0.6	37	1	-1	11	2
CCOC(=O)CCCCC(=O)c1[nH]c(=O)[nH]c1CSc1nc(-c2ccccc2)c(C#N)c(=O)[nH]1	0.5	46	0.1	1	-1	86*
FC(F)(F)c1ccccc1NC(=S)N1CCN(c2ncccn2)CC1	0.6	42	0.8	17	2	24
O=C(COc1ccc(Br)cc1)Nc1ccc([N+](=O)[O-])cn1	0.8	20	1.1	0	21	-9
COc1ccc(NC(=O)CCc2nc(-c3ccc(C)cc3)no2)cc1Cl	0.9	12	0.9	9	0	11
CCOC(=O)N1CCN(S(=O)(=O)c2cccc3nsnc23)CC1	0.2	76*	0.8	-3	20	19
C=CCN1C(=O)/C(=C2/Sc3ccccc3N2CCCS(=O)(=O)O)SC1=S	0.9	14	0.4	11	-21	60*
COCc1cc(=O)[nH]c2cc(NC(=O)C3CC3)c(C)cc12	0.9	9	1	5	-10	4
CN1CCN(C2=C(Cl)C(=O)N(c3ccc(Cl)cc3)C2=O)CC1	0.1	88*	0.4	31*	1	56*
COC(=O)c1ccc(S(=O)(=O)N2CCCC2)o1	1.1	-7	1	4	-5	-4
Cc1ccc2nc(N3CCN(S(=O)(=O)c4ccc(C)c(Cl)c4)CC3)c(C#N)cc2c1	0.8	20	0.6	9	-4	42
O=C(NCCOC(=O)c1ccccc1C(=O)OCCNC(=O)c1cccnc1)c1cccnc1	0	96*	0.3	5	-4	68*
CCOC(=O)N1CCN(CC(=O)Nc2c(C(=O)OC)[nH]c3ccccc23)CC1	0.7	28	1.1	24	-7	-5
CCOC(=O)C1CCCN(C(=O)c2ccc3c(c2)NC(=O)C(N2CCOCC2)S3)C1 (centres undefined)	1	2	0.9	0	-7	5
Cn1nnc(NC(=O)COc2ccc(C3CCCCC3)cc2)n1	0.6	39	0.5	2	4	53*
SMILES	CYP2C19 act	CYP2C19 inh	CYP2C9 activ	PostGolgi ctrl	PostGolgi yeast	CYP2C9 inh
Nc1nnc(SCC(=O)N2CCN(c3ccccc3)CC2)n1-c1ccccc1	1.1	-10	1.1	9	1	-8
COc1ccc(CC(=O)NCc2ccco2)cc1OC	0.6	43	1.1	10	-1	-10
Cc1cc(C)nc(SCNC(=O)c2ccc(Cl)cc2)n1	0.1	91*	1.6	13	-8	-63
N#Cc1ccccc1Cn1c(=O)n(Cc2ccc(C(=O)NCc3ccco3)cc2)c(=O)c2sccc21	1.1	-8	0.6	·	3	36
COc1ccccc1N1CCN(S(=O)(=O)c2cccc(F)c2)CC1	0	96*	0.1	9	16	89*
COc1ccc(-n2c(SCC#N)nnc2-c2ccc(NS(=O)(=O)c3ccc(C)cc3)cc2)cc1	0.1	90*	0.1	9	-4	94*
COc1ccc(S(=O)(=O)O/N=C2\CCCc3ccccc32)cc1	0.6	42	1.6	-2	13	-56
CN(C)c1ccc(CN2CCCCCC2)cc1	0.4	55*	0.3	-2	-1	67*
O=C(Cn1cnc2c(nnn2Cc2ccc(F)cc2)c1=O)NCc1ccco1	·	·	·	-15	-5	·
CC(Sc1nc(NCc2ccccc2)nc(N2CCOCC2)n1)C(=O)Nc1ccccc1 (centres undefined)	0.8	24	0.2	2	-5	80*
Cc1ccc(NC(=O)N(C2CCCCC2)C(C)c2cccnc2)cc1C (centres undefined)	0.9	7	1.1	90*	99*	-9
COc1cc(-c2nnc(Sc3ccc(C(F)(F)F)cc3[N+](=O)[O-])o2)cc(OC)c1OC	0.6	39	0.8	28	3	20
O=C(NC12CCC(O)C(SC1)/C2=N/O)c1ccccc1 (centres undefined)	1	-1	1	14	16	-1
COc1ccccc1NC(=O)c1cccc(NC(=O)c2ccco2)c1	1	2	2.8*	0	-1	-176
Cc1ccc(C(=O)CCNc2cccc(Br)c2)o1	0.4	62*	0.8	7	18	16
COc1ccc(C(C#N)Nc2ccccc2)cc1 (centres undefined)	0.8	18	0.9	0	-1	8
CSc1cccc(NC(=O)C(C)NS(=O)(=O)c2ccc(F)cc2)c1 (centres undefined)	0.4	62*	1	2	0	-1
Cc1oc(-c2ccccc2F)nc1CS(=O)(=O)CC(=O)N1CCc2ccccc21	1.2	-16	0.8	10	-6	21
O=C(Nc1nc2n(n1)C(c1ccc(Cl)cc1)CC(c1ccc(Cl)cc1)N2)c1ccco1 (centres undefined)	0.3	71*	0.2	14	-2	82*
O=C1OCc2cc(NS(=O)(=O)c3cccs3)ccc21	0.2	76*	0.1	4	0	89*
Cc1ccc(S(=O)(=O)/N=C(\CSC(N)=O)Nc2ccccc2)cc1	0.8	21	1.9	-1	1	-87
Cc1nnc(NC(=O)COc2ccc3c(C)cc(=O)oc3c2)s1	0.7	27	0.3	-2	-3	73*
